About 55 (0.05%) of roughly 120,000 compounds were called active. For the sample, actives were picked, then their nearest neighbours and some compounds at random. Unmarked numbers belong to inactive results. Rule as the data show it: active = inhibition above about 25% (passing the limit was not always enough); inactive = the rest.
tested on: replicative DNA helicase (DnaC/DnaB), Staphylococcus aureus; assay: S. aureus DnaC helicase unwinding inhibition – biochemical, fluorescence unwinding readout, primary screen (AID 485395);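 also: 0% = mean of negative control wells and 100% = mean of positive control wells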; settings: purified S. aureus helicase, fluorescence unwinding assay; hits give high values; concentration not given here

SMILES | inhibition
CCC(=O)Nc1ccc(-c2cn3cccnc3n2)cc1 | 5%
COc1ccccc1C/C(N)=N/OC(=O)c1ccccc1 | 6%
O=C(O)c1cccc(N2C(=O)/C(=C\c3ccc4c(c3)OCO4)SC2=S)c1 | 15%
COc1ccc(-c2cc3c(n2Cc2ccc(F)cc2)CC(C)(C)CC3=O)cc1 | -11%
CCOc1cccc(C(=O)NN2CCOCC2)c1 | -7%
CC1(C)CC(NS(C)(=O)=O)CC(C)(C)N1O | 20%
Cc1nn(CC(=O)NCCc2ccccc2)c(=O)c2cc3occc3n12 | 8%
Cc1c(/C=C(\C#N)C(=O)O)cc(C#N)n1C | -11%
Cc1cc(C)c2nc3nc(C)cc(C)c3c(N)c2c1 | 77% (active)
Cc1ccc(OCCn2cc(/C=C3/C(=O)Nc4cc(Cl)ccc43)c3ccccc32)cc1C | -483%
Cc1ccc2[nH]c(=O)c3cc(C(=O)N4CCCc5ccccc54)sc3c2c1 | 8%
COc1ccc(Br)cc1CN(C)C(C)C(=O)N1CC(C)OC(C)C1 (stereo not drawn) | -12%
CCOC(=O)N1CCC(NC(=O)Cn2ncc3c(=O)oc4ccc(C)cc4c32)CC1 | 14%
Cc1ccc(C(=O)COC(=O)c2cc3cc(Br)ccc3oc2=O)cc1 | -19%
Cc1nc(-c2ccccc2)sc1C(=O)NCC1CCCO1 (stereo not drawn) | -20%
COc1ccc(N2CCN(c3nc(N)c4c(N)nc5c(c4c3C#N)CC(=O)N5C)CC2)cc1 | 9%
CC1Nc2ccc(C(=O)N3CCC4(CC3)OCCO4)cc2NC1=O (stereo not drawn) | 34%
O=C(OC1CSC1)c1cccs1 | -1%
c1ccc(-n2nnnc2N2CCCC2c2nc3ccccc3s2)cc1 (stereo not drawn) | -12%
Cc1noc(C)c1COC(=O)c1cccc(S(=O)(=O)N(C)C2CCCCC2)c1 | -11%
CCOc1ccc(-n2c(CSc3nc(C)cc(C)n3)nnc2SC)cc1 | 27%
Cc1nn(C)c(Cl)c1S(N)(=O)=O | 8%
COC(=O)c1c(Cn2cc(Br)ccc2=O)nc2ccccc2c1C | 0%
CCN(Cc1ccc(Cl)s1)Cn1c(CO)nc2ccccc21 | -6%
NCC1CCN(Cc2ccccc2Cl)CC1 | -10%

SMILES | inhibition
C=C(C)CNC(=S)NN | -24%
Cc1cn2ccccc2c1P(=Nc1ccccc1)(N1CCOCC1)N1CCOCC1 | 7%
CCOC(=O)COc1ccc2cc(-c3nc4ccccc4s3)c(=O)oc2c1 | -176%
O=C(Cc1c(F)cccc1Cl)OCc1ncc(-c2ccccc2)o1 | -4%
Nc1nnnn1/N=C/c1cccc(Br)c1 | 4%
Nc1c(NCC(c2ccco2)N2CCCCC2)c(=O)[nH]c(=O)n1Cc1ccccc1 (stereo not drawn) | 9%
COCC(C)n1c(C)cc(C2=NNC(=Nc3ccc(F)cc3F)SC2)c1C (stereo not drawn) | 16%
O=S1(=O)CCC(N=Cc2cn(-c3ccccc3)nc2-c2ccccc2)C1 (stereo not drawn) | 10%
CC1=C(C(=O)NCCC(C)C)C2(CCC(C)CC2)OC1=O (stereo not drawn) | 1%
CC(C)(C)NC(=O)C(C)(C)Oc1ccc(Cl)cc1 | -13%
CCc1cccc2c(C3=Nn4cnnc4SC3c3ccccc3)c[nH]c12 (stereo not drawn) | 16%
CCN(C(=O)Cc1noc2ccccc12)c1cc(OC)ccc1OC | 9%
COc1ccc(/C=N/N2C(=O)c3ccccc3C2=O)cc1OC | -16%
CC(C)C(NC(=O)c1ccco1)C(=O)N1CCC(Cc2ccccc2)CC1 (stereo not drawn) | -7%
Cn1c(-c2ccco2)nn(C2CC(=O)C3OCC2O3)c1=S (stereo not drawn) | -1%
Cc1cnc(C(=O)Nc2ccc(S(=O)(=O)NC(C)C)cc2)cn1 | -1%
Cc1ccc(SCc2nnc(-c3c(-c4ccccc4)noc3C)o2)cc1C | -11%
COc1ccc(C(=O)CSC2=C(C#N)C(C)(C)C(C#N)=C(N)N2)cc1 | -9%
CC(=O)N1CCc2c(sc3c2c(=O)n(Cc2ccccc2)c(=O)n3Cc2cccc(C)c2)C1 | -4%
N#CCCn1cc(/C=c2\sc3nc4ccccc4n3c2=O)c(-c2ccc(F)cc2)n1 | 4%
NC(=O)Cn1c(=O)n(Cc2ccco2)c(=O)c2ccccc21 | 16%
CC1(C)CC(=NNC(N)=S)CC(C)(C)N1 | 0%
c1csc(-c2csc(Cc3nc(-c4cccs4)cs3)n2)c1 | 36%
COc1ccccc1N=Cc1c(O)n(-c2ccccc2OC)c(=O)[nH]c1=O | 8%
COC(=O)c1ccc2c(c1)C(=O)/C(=C\c1ccccc1O)O2 | 4%

SMILES | inhibition
CCOC(=O)c1c2c(n(-c3ccccc3)c1N)OC(=N)C(C#N)C2c1ccc(Br)cc1 (stereo not drawn) | -19%
CCOC(=O)c1c(Cc2cccc(C)c2)c[nH]c1-c1ccccc1 | 9%
CC(C)CCNS(=O)(=O)c1ccc2[nH]c3c(c2c1)CCCC3 | -2%
Cc1occc1-c1nnc(SCc2ccc(C(C)(C)C)cc2)n1N | -3%
COc1ccc(NC(=O)CCCn2nnc3ccccc3c2=O)cc1 | -14%
Cc1nc2cc(N=Cc3ccc(Cl)cc3)ccc2n1Cc1ccccc1 | 10%
COc1ccc2c(=O)c(-c3ccc(F)cc3)coc2c1 | 0%
CCCn1c(NC(=O)CCCc2nc3ccccc3c(=O)[nH]2)nc2ccccc21 | 6%
COc1ccc(C(CC(=O)O)NS(=O)(=O)c2ccccc2F)cc1OC (stereo not drawn) | -3%
CC1CCC(C(=O)NC(C(=O)N2CCN(Cc3ccccc3)CC2)C(C)C)CC1 (stereo not drawn) | 0%
Cc1sc2nc(CN3CCCC3)nc(NC(C)C)c2c1C | -5%
CC1(C)CCCC2=C1CC1C(=O)N(CCC[N+](C)(C)C)C(=O)C1C2 (stereo not drawn) | 6%
CC(C)NC(=O)CCc1c[nH]c2ccccc12 | 13%
CCN(CC)c1nc(-c2ccccc2O)nc2ccccc12 | -3%
NS(=O)(=O)c1ccc(CNC(=O)c2cccc3cccnc23)cc1 | -13%
Cc1nc(SCC(=O)N2CCCC2)c2c(=O)n(C)c(=O)n(C)c2n1 | 0%
CC(C)Cn1c(SCC(=O)Nc2ccccc2)nc2ccccc21 | 14%
Cn1nc(NCc2ccc(Cl)cc2)c(=O)n(C)c1=O | -8%
COc1ccc(S(=O)(=O)NCCn2ccc3ccccc32)cc1 | -14%
CC(C)c1ccccc1N=Cc1ccc2c(c1)OCO2 | -15%
CC1CCCCN1S(=O)(=O)c1ccc(I)cc1 (stereo not drawn) | 17%
CN(C)CCCNc1c(N)c(=O)oc2ccccc12 | 27%
CC(Sc1nncn1C)C(=O)NCCC1=CCCCC1 (stereo not drawn) | 9%
CCOc1nc(NC(=O)NC(=O)c2cccs2)nc(-c2ccccc2)n1 | 11%
CCOc1ccc(CCNC(=O)Nc2ccc(C)c(C)c2)cc1OCC | -3%

SMILES | inhibition
Cn1cc(SC(=N)N)c2ccccc21 | -12%
CC1CC(C)CN(C(=O)c2ccc3c(c2)N(C)C(=O)/C(=C/c2cccc(Cl)c2)S3)C1 (stereo not drawn) | -10%
COc1cc(C)c2c(=O)c(-c3csc(C)n3)coc2c1 | -19%
COc1ccccc1/C=C1\SC(=O)N(c2ccccc2)C1=O | -8%
CCCCNC(=O)Cn1c(-c2ccc(C)cc2)noc1=O | 10%
Cc1[nH]c2ccccc2c1SCCNC(=O)C(C)C | -17%
O=C(N/N=C/c1c(-c2ccccc2)nc2sccn12)c1ccc2ccccc2n1 | 15%
COc1cccc(N=Nc2c(O)[nH]c(=O)[nH]c2=O)c1 | 7%
CC(C)Cc1nnc(N)s1 | 5%
Cc1ccc(-n2nc(C)c(C(=O)N(Cc3ccccc3)C(C)C)c2-n2cccc2)cc1 | 22%
Cc1nc(Nc2nc3ccccc3o2)ncc1C(=O)Nc1ccccc1 | 24%
Cc1ccccc1NC(=O)CSc1nc2ccc(N)cc2s1 | -1%
O=C(COC(=O)c1ccc(N2CCCC2=O)cc1)c1ccc(OC(F)F)cc1 | -5%
N#Cc1ccc(NC(=O)/C=C/c2ccccc2)cc1 | 4%
Cc1ccc(-c2nc(C#N)c(NCc3ccc4c(c3)OCO4)o2)cc1 | 5%
O=C(Nc1cccc(C(F)(F)F)c1)/C(=C\c1cccnc1)NC(=O)c1cccs1 | -22%
CCc1n[nH]c(=S)n1/N=C1\C(=O)N(CC(C)C)c2ccccc21 | 1%
CC(C)CCSc1nc2ccccc2n1CN1CCN(S(=O)(=O)c2ccc(Cl)cc2)CC1 | 3%
O=C(COC(=O)C12CC3CC(CC(Br)(C3)C1)C2)NC1CC1 | 8%
O=C1CCC(C(=O)NN2C(=O)c3cccc4cccc(c34)C2=O)=NN1 | 10%
Cc1cc(C(=O)N2CCC(C)CC2)c(C)n1-c1ccc(F)cc1 | 23%
CCSc1nsc(SCC)c1C(=O)O | -3%
CN1C/C(=C/c2ccc3c(c2)OCCO3)C(=O)/C(=C/c2ccc3c(c2)OCCO3)C1 | 8%

— PubChem BioAssay AID485395 (ICCB-Longwood Screening Facility, Harvard Medical School, 2010)
